Results taken from PubChem BioAssay (EPA / NIEHS).
Active and inactive are the calls of the source. Rule for the calls: active = hit-call score of the fitted dose curve at least 0.9, where 1 is the maximum; inactive = score below 0.9.

Legend:
[1] = read-out: Human Leukocyte Antigen - DR isotype (HLADR), HLA-DRA (gene 3122); test: BSK_BE3C_HLADR: BioMAP Diversity Plus: BE3C Assay for Human Leukocyte Antigen - DR isotype (HLADR) Biomarker Activity (AID 2283032); conditions: primary human bronchial epithelial cells; actives raise or lower the signal
How it was run: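 Human primary bronchial epithelial cells (BE3C system) exposed to compound for 24 hours; cell-surface HLA-DR measured by ELISA, fitted bidirectionally relative to DMSO. Total protein by SRB in parallel cultures tracked cytotoxicity.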

[2] = read-out: Vascular cell adhesion molecule 1 (VCAM1), VCAM1 (gene 7412); test: BSK_4H_VCAM1: BioMAP Diversity Plus: 4H Assay for Vascular cell adhesion molecule 1 (VCAM1) Biomarker Activity (AID 2283033); conditions: primary human endothelial cells (HUVEC); actives raise or lower the signal
How it was run: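 Primary human umbilical vein endothelial cells, 4H stimulation system, treated for 24 h; cell-surface VCAM-1 quantified by ELISA. Bidirectional fitting against DMSO; cytotoxicity tracked by SRB total-protein staining in parallel cultures.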

[3] = read-out: Interferon-gamma inducible Protein 10 (IP10), CXCL10 (gene 3627); test: BSK_BE3C_IP10: BioMAP Diversity Plus: BE3C Assay for Interferon-gamma inducible Protein 10 (IP10) Biomarker Activity (AID 2283034); conditions: primary human bronchial epithelial cells; actives raise or lower the signal
How it was run: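 Primary human bronchial epithelial cells, with IP-10 measured by ELISA 24 hours after chemical dosing. Bidirectional fit against DMSO; cytotoxicity checked by SRB total protein staining in parallel cultures.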

[4] = read-out: Monokine induced gamma interferon (MIG), CXCL9 (gene 4283); test: BSK_BE3C_MIG: BioMAP Diversity Plus: BE3C Assay for Monokine induced gamma interferon (MIG) Biomarker Activity (AID 2283035); conditions: primary human bronchial epithelial cells; actives raise or lower the signal
How it was run: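 ELISA read-out of MIG in human lung bronchial epithelial primary cultures, 24 h post-dosing. Bidirectional curve fit vs DMSO baseline.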

[5] = read-out: Transforming growth factor beta 1 (TGFb1), TGFB1 (gene 7040); test: BSK_BE3C_TGFb1: BioMAP Diversity Plus: BE3C Assay for Transforming growth factor beta 1 (TGFb1) Biomarker Activity (AID 2283036); conditions: primary human bronchial epithelial cells; actives raise or lower the signal
How it was run: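 Primary human bronchial epithelial cells dosed with chemical; TGF-b1 measured by ELISA 24 h after dosing. Bidirectional curve fitting against DMSO negative control; SRB total-protein staining in parallel cultures gauged cytotoxicity.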

[6] = read-out: Plasminogen activator inhibitor-1 (PAI1), SERPINE1 (gene 5054); test: BSK_BE3C_PAI1: BioMAP Diversity Plus: BE3C Assay for Plasminogen activator inhibitor-1 (PAI1) Biomarker Activity (AID 2283037); conditions: primary human bronchial epithelial cells; actives raise or lower the signal
How it was run: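 Primary human bronchial epithelial cells (BE3C system) exposed 24 h; PAI-1 quantified by ELISA. Parallel sulforhodamine B staining of total protein flags cytotoxicity. Bidirectional fit versus DMSO.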

[7] = read-out: urokinase plasminogen activator (uPA), PLAU (gene 5328); test: BSK_BE3C_uPA: BioMAP Diversity Plus: BE3C Assay for urokinase plasminogen activator (uPA) Biomarker Activity (AID 2283038); conditions: primary human bronchial epithelial cells; actives raise or lower the signal
How it was run: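 Using confluent primary human lung bronchial epithelial cultures, we dosed chemicals, waited 24 h, then ran a uPA ELISA, fitting bidirectionally against DMSO.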

[8] = read-out: Urokinase-type plasminogen activator receptor (uPAR), PLAUR (gene 5329); test: BSK_BE3C_uPAR: BioMAP Diversity Plus: BE3C Assay for Urokinase-type plasminogen activator receptor (uPAR) Biomarker Activity (AID 2283039); conditions: primary human bronchial epithelial cells; actives raise or lower the signal
How it was run: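 Primary human bronchial epithelial cells dosed for 24 h; uPAR quantified by ELISA with bidirectional fitting against DMSO. Overt cytotoxicity assessed in parallel cultures by SRB total-protein staining (0.1% SRB, 560 nm).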

[9] = read-out: Interleukin-6 (IL6), IL6 (gene 3569); test: BSK_CASM3C_IL6: BioMAP Diversity Plus: CASM3C Assay for Interleukin-6 (IL6) Biomarker Activity for (AID 2283040); conditions: primary human coronary artery smooth muscle cells; actives raise or lower the signal
[10] = read-out: Tissue plasminogen activator (tPA), PLAT (gene 5327); test: BSK_BE3C_tPA: BioMAP Diversity Plus: BE3C Assay for Tissue plasminogen activator (tPA) Biomarker Activity (AID 2283041); conditions: primary human bronchial epithelial cells; actives raise or lower the signal
How it was run: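 Primary human bronchial epithelial cells in the BE3C system, exposed to compound for 24 h. tPA was quantified by ELISA; DMSO served as baseline, with gain or loss of signal fitted. Cytotoxicity checked in parallel cultures by SRB total-protein staining.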

[11] = read-out: Interleukin-8 (IL8), CXCL8 (gene 3576); test: BSK_CASM3C_IL8: BioMAP Diversity Plus: CASM3C Assay for Interleukin-8 (IL8) Biomarker Activity (AID 2283042); conditions: primary human coronary artery smooth muscle cells; actives raise or lower the signal;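 note: IL-8 protein level quantified by ELISA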
[12] = read-out: Human Leukocyte Antigen - DR isotype (HLADR), HLA-DRA (gene 3122); test: BSK_CASM3C_HLADR: BioMAP Diversity Plus: CASM3C Assay for Human Leukocyte Antigen - DR isotype (HLADR) Biomarker Activity (AID 2283043); conditions: primary human coronary artery smooth muscle cells; actives raise or lower the signal;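 note: cell-surface HLA-DR protein level quantified by ELISA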
[13] = read-out: Macrophage colony-stimulating factor (MCSF), CSF1 (gene 1435); test: BSK_CASM3C_MCSF: BioMAP Diversity Plus: CASM3C Assay for Macrophage colony-stimulating factor (MCSF) Biomarker Activity (AID 2283044); conditions: primary human coronary artery smooth muscle cells; actives raise or lower the signal;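 note: M-CSF protein amount quantified by ELISA after 24 h exposure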
[14] = read-out: Low-density lipoprotein receptor (LDLR), LDLR (gene 3949); test: BSK_CASM3C_LDLR: BioMAP Diversity Plus: CASM3C Assay for Low-density lipoprotein receptor (LDLR) Biomarker Activity (AID 2283045); conditions: primary human coronary artery smooth muscle cells; actives raise or lower the signal;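 note: LDLR protein level on the cell surface quantified by ELISA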
[15] = read-out: Monocyte Chemoattractant Protein-1 (MCP1), CCL2 (gene 6347); test: BSK_CASM3C_MCP1: BioMAP Diversity Plus: CASM3C Assay for Monocyte Chemoattractant Protein-1 (MCP1) Biomarker Activity (AID 2283046); conditions: primary human coronary artery smooth muscle cells; actives raise or lower the signal;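 note: MCP-1 level quantified by ELISA 24 h after dosing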
[16] = BSK_CASM3C_Proliferation: Cell Proliferation Assessment in the BioMAP Diversity Plus: CASM3C Assay (AID 2283047); conditions: primary human coronary artery smooth muscle cells;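 note: sulforhodamine B total protein stain as relative cell number at 560 nm; sub-confluent cells exposed 48 h before staining; fitted both ways against DMSO so gain or loss of cell number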
[17] = read-out: Monokine induced gamma interferon (MIG), CXCL9 (gene 4283); test: BSK_CASM3C_MIG: BioMAP Diversity Plus: CASM3C Assay for Monokine induced gamma interferon (MIG) Biomarker Activity (AID 2283048); conditions: primary human coronary artery smooth muscle cells; actives raise or lower the signal;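 note: MIG protein level measured by ELISA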
[18] = read-out: serum amyloid A (SAA), SAA1 (gene 6288); test: BSK_CASM3C_SAA: BioMAP Diversity Plus: CASM3C Assay for serum amyloid A (SAA) Biomarker Activity (AID 2283049); conditions: primary human coronary artery smooth muscle cells; actives raise or lower the signal;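 note: SAA protein level quantified by ELISA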
[19] = BSK_CASM3C_SRB: Viability Assessment in the BioMAP Diversity Plus: CASM3C Assay (AID 2283050); conditions: primary human coronary artery smooth muscle cells
[20] = read-out: Thrombomodulin, THBD (gene 7056); test: BSK_CASM3C_Thrombomodulin: BioMAP Diversity Plus: CASM3C Assay for Thrombomodulin Biomarker Activity (AID 2283051); conditions: primary human coronary artery smooth muscle cells; actives raise or lower the signal;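 note: thrombomodulin protein level measured by ELISA 24 h after dosing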

Measured: AC50

O=[Si]=O
inactive: all assays above

COC(=O)CCCC(=O)OC
not listed: [2]
inactive: all other assays above

C=CCCCCCCCCCCCC
not listed: [2]
inactive: all other assays above

CCCCCCC(C=O)=Cc1ccccc1
active: [2] 33.5 µM | [16] 30.9 µM
not listed: [6]
inactive: all other assays above

CC(C)OC(=O)C(C)(C)Oc1ccc(C(=O)c2ccc(Cl)cc2)cc1
active: [14] 20 µM | [20] 11 µM
not listed: [2]
inactive: all other assays above

COc1ccc(C(=O)Nc2nc3ccccc3c(NCc3ccccc3)c2C#N)cc1
active: [14] 9.66 µM
not listed: [6]
inactive: all other assays above

CC(C)COC(=O)CCCCC(=O)OCC(C)C
not listed: [2]
inactive: all other assays above

CCOCCOCCO
not listed: [6]
inactive: all other assays above

c1ccc2occc2c1
not listed: [6]
inactive: all other assays above

CCCCC(CC)COP(=O)(OCC(CC)CCCC)OCC(CC)CCCC (centres undefined)
active: [2] 6.21 µM | [20] 7.89 µM
not listed: [6]
inactive: all other assays above

CCCCc1nc2cccnc2n1Cc1ccc(-c2ccccc2-c2nnn[nH]2)cc1
not listed: [6]
inactive: all other assays above

Cc1ccc(C(C)(C)C)c(O)c1
not listed: [6]
inactive: all other assays above

Cc1occc(=O)c1O
not listed: [2]
inactive: all other assays above

CC(C)c1cccc(C(C)C)c1
not listed: [2]
inactive: all other assays above

CCCCC(CC)CO (centres undefined)
not listed: [2]
inactive: all other assays above

CCCCCCCC(=O)OC
not listed: [6]
inactive: all other assays above

CC(=O)O
not listed: [2]
inactive: all other assays above

CC(=O)S[C@H](C(=O)N[C@H]1Cc2ccccc2[C@H]2CCC[C@@H](C(=O)O)N2C1=O)C(C)C
active: [12] 3.97 µM
not listed: [6]
inactive: all other assays above

O=C1OC(c2ccc(O)cc2)(c2ccc(O)cc2)c2ccccc21
active: [1] 0.379 µM | [2] 30.8 µM | [4] 7.79 µM | [16] 28.2 µM
not listed: [3] | [11]
inactive: all other assays above

Oc1ccccc1O
active: [2] 5.53 µM | [12] 10.4 µM | [13] 3.97 µM | [16] 7.66 µM | [20] 11 µM
not listed: [6]
inactive: all other assays above

CC(C)c1cccc(C(C)C)c1NC(=O)NS(=O)(=O)c1cc(C(C)(C)O)co1
not listed: [6]
inactive: all other assays above

O=C(O)CN(CC(=O)O)CC(=O)O
not listed: [6]
inactive: all other assays above

CC(C)NCC(O)c1ccc(O)c(O)c1 (centres undefined)
not listed: [6]
inactive: all other assays above

CCC(C)N(C)C(=O)c1cc2ccccc2c(-c2ccccc2Cl)n1 (centres undefined)
not listed: [2]
inactive: all other assays above

O=C(O)c1cccnc1
not listed: [6]
inactive: all other assays above

Cc1cc(Cc2ccc(N)c(C)c2)ccc1N
not listed: [6] | [18]
inactive: all other assays above

NCCOCCOCCN
not listed: [2]
inactive: all other assays above

Cn1cnc2c1c(=O)[nH]c(=O)n2C
not listed: [2]
inactive: all other assays above

Cc1ccc(-c2cc(C(F)(F)F)nn2-c2ccc(S(N)(=O)=O)cc2)cc1
active: [1] 33.4 µM | [2] 32.7 µM | [3] 30.6 µM | [4] 39.1 µM | [5] 20 µM | [7] 35.9 µM | [8] 31.6 µM | [9] 32.9 µM | [10] 18.6 µM | [11] 32.7 µM | [12] 32.4 µM | [14] 22.5 µM | [15] 31.5 µM | [16] 30.8 µM | [17] 31 µM | [18] 31.2 µM | [19] 33.9 µM | [20] 4.85 µM
